In PMC7862700, “An all-to-all approach to the identification of sequence-specific readers for epigenetic DNA modifications on cytosine” one finds binding signal data, which are given here for one sequence.

Assay in all cases: DAPPL (digital affinity profiling via proximity ligation, sequencing); 10 mM Tris-HCl pH 7.5, 50 mM NaCl, 1 mM DTT, 4% glycerol, room temperature, 30 min; GST-TFs on glutathione beads, 16-mer random dsDNA library, 0.1% formaldehyde crosslink after washing; high values mean tight binding
The target of one test is T1, FEV (Homo sapiens, UniProt Q99581 1-238).
T1 sequence: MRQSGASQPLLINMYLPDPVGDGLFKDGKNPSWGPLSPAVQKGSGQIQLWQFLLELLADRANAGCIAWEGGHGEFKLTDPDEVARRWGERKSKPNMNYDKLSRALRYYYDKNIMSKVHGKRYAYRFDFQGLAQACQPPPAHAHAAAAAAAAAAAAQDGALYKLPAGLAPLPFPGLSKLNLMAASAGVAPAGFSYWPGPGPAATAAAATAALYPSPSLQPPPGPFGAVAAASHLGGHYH
As to conditions: protein: recombinant; tags: N-terminal GST; dsDNA, one strand shown. The gist of the method:
(§1)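 A tag-only sample was pooled with DNA-barcoded human transcription factors that had been expressed in yeast as GST fusions and captured on glutathione beads. The pools were incubated for 30 min at room temperature with 200 nmole of a random double-stranded 16-mer DNA library in Tris/NaCl/DTT/glycerol buffer, then washed, crosslinked with 0.1% formaldehyde, proximity-ligated (BsaI/T4 ligase, 1 h, 37 °C), PCR-amplified and sequenced on an Illumina NextSeq500. Binding signal is each hexamer's read frequency for a factor divided by its frequency for the tag-only sample.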

Another test deals with ETV5 (Homo sapiens, UniProt P41161 1-510). As to conditions: protein: recombinant; tags: N-terminal GST; dsDNA, one strand shown. The method, boiled down:
as §1

A further test has as its target HSF1 (Homo sapiens, UniProt Q00613 1-529). As to conditions: protein: recombinant; tags: N-terminal GST; chain copies: 3; dsDNA, one strand shown. The method, boiled down: as §1
Another test has as its target T2, SPIC (Homo sapiens, UniProt Q8N5J4 1-248).
T2 sequence: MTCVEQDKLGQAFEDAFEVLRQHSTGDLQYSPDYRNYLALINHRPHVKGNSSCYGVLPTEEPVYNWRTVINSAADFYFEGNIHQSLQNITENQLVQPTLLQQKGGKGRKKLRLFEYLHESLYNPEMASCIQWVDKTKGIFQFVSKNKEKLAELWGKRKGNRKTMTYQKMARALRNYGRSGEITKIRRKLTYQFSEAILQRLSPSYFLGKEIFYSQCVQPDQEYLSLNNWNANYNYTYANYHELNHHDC
As to conditions: protein: recombinant; tags: N-terminal GST; dsDNA, one strand shown. The gist of the method: as §1

The next test concerns the target ELF4 (Homo sapiens, UniProt Q99607 1-663). As to conditions: protein: recombinant; tags: N-terminal GST; dsDNA, one strand shown. The gist of the method:
as §1

For another test, the target named is T3, ELK4 (Homo sapiens, UniProt P28324-2 1-405).
T3 sequence: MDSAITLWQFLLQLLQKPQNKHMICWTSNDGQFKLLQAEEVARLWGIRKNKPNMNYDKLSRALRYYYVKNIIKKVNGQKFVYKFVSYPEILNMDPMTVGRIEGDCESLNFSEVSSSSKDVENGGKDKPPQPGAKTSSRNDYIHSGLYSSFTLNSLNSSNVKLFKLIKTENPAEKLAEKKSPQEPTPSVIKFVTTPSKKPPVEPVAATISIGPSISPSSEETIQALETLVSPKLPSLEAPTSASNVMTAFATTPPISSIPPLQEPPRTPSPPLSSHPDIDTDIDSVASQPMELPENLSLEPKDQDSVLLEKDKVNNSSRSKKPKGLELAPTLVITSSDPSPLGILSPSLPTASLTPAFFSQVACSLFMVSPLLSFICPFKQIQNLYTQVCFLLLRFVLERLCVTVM
Particulars: protein: recombinant; tags: N-terminal GST; dsDNA, one strand shown. The gist of the method: as §1

A further test concerns the target T4, ETV2 (Homo sapiens, UniProt O00321 1-342).
T4 sequence: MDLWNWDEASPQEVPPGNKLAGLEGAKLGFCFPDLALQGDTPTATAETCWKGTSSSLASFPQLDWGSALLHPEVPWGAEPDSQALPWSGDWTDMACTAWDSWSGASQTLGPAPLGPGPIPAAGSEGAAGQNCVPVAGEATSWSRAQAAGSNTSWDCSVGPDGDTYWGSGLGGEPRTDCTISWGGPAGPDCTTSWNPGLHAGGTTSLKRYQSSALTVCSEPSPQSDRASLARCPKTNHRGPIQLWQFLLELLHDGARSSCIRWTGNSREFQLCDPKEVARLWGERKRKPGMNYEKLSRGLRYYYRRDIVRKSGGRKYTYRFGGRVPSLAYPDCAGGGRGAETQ
Particulars: protein: recombinant; tags: N-terminal GST; dsDNA, one strand shown. The method, boiled down:
as §1

In the next test the target is T5, ELF3 (Homo sapiens, UniProt P78545 1-371).
T5 sequence: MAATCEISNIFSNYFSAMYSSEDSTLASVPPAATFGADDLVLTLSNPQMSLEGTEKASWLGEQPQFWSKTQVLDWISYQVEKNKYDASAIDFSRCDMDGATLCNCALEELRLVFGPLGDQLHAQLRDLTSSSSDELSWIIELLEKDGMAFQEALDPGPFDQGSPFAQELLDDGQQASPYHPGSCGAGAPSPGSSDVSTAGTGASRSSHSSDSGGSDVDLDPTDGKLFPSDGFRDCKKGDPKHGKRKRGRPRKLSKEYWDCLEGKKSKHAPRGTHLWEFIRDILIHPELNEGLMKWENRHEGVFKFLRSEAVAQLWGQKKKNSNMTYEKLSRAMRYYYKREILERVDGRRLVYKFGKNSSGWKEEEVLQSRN
As to conditions: protein: recombinant; tags: N-terminal GST; dsDNA, one strand shown. The method, boiled down:
as §1

Another test deals with CRX (Homo sapiens, UniProt O43186 1-299). As to conditions: protein: recombinant; tags: N-terminal GST; dsDNA, one strand shown. The method, boiled down:
as §1

A further test concerns the target ETV1 (Homo sapiens, UniProt P50549 1-477). Particulars: protein: recombinant; tags: N-terminal GST; dsDNA, one strand shown. The method, boiled down:
as §1

The target of a further test is T6, ERF (Homo sapiens, UniProt P50548 1-548).
T6 sequence: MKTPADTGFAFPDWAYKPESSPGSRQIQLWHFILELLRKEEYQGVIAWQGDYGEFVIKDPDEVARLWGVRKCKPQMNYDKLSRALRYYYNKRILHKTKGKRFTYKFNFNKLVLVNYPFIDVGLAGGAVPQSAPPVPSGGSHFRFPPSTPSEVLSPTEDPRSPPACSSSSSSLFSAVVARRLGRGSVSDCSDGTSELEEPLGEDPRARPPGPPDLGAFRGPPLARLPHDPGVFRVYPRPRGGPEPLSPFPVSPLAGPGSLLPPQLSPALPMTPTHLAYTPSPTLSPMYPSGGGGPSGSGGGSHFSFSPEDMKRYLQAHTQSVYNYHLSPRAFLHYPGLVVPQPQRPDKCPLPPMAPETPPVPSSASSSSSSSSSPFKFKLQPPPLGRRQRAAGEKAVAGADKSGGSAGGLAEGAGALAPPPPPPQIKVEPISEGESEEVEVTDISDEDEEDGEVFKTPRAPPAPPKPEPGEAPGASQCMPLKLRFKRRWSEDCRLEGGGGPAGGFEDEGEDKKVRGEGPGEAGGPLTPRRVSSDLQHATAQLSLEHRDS
Particulars: protein: recombinant; tags: N-terminal GST; dsDNA, one strand shown. The method, boiled down: as §1

The next test has as its target T7, ETV3L (Homo sapiens, UniProt Q6ZN32 1-361).
T7 sequence: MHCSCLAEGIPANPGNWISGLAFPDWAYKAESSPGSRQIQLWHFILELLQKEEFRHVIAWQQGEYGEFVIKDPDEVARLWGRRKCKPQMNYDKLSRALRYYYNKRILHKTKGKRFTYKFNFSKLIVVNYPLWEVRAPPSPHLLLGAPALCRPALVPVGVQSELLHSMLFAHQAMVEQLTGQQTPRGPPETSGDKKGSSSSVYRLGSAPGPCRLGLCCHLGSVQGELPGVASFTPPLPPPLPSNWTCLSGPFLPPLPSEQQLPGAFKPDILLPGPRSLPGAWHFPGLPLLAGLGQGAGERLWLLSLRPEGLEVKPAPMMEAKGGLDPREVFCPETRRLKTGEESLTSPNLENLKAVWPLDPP
Particulars: protein: recombinant; tags: N-terminal GST; dsDNA, one strand shown. The method, boiled down:
as §1

For a further test, the target named is T8, ETS2 (Homo sapiens, UniProt P15036 1-469).
T8 sequence: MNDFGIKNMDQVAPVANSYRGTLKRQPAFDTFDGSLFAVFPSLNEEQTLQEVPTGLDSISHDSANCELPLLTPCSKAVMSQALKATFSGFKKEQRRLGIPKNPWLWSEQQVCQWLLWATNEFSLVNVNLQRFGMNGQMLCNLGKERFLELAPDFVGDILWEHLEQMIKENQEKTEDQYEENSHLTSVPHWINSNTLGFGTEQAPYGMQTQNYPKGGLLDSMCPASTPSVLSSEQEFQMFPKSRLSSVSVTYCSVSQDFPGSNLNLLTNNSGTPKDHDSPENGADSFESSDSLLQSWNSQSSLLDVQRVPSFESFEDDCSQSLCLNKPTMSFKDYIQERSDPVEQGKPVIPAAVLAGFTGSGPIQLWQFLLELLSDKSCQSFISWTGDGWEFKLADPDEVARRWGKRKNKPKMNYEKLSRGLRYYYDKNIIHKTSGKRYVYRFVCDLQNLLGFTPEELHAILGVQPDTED
As to conditions: protein: recombinant; tags: N-terminal GST; dsDNA, one strand shown. The method, boiled down: as §1

A further test addresses T9, SPDEF (Homo sapiens, UniProt O95238 1-335).
T9 sequence: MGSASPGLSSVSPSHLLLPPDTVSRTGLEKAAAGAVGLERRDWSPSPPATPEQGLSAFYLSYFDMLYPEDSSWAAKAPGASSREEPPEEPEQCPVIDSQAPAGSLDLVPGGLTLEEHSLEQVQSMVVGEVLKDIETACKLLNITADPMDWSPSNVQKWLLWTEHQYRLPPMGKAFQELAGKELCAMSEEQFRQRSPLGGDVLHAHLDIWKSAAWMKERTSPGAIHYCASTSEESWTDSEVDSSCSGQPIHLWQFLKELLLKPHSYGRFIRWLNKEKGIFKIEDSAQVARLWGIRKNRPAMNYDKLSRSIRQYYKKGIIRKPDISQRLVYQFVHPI
As to conditions: protein: recombinant; tags: N-terminal GST; dsDNA, one strand shown. The method, boiled down: as §1

The target in a further test is T10, ETV7 (Homo sapiens, UniProt Q9Y603 1-341).
T10 sequence: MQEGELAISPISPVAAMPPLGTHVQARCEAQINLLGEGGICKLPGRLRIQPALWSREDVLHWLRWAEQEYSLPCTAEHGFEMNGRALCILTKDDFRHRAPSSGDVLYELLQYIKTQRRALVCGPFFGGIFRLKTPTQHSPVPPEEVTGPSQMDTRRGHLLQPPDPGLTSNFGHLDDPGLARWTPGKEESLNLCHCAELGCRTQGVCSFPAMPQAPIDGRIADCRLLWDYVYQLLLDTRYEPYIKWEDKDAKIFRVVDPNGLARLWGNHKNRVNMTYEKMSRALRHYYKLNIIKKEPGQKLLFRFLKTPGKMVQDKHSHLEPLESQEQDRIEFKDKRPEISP
Particulars: protein: recombinant; tags: N-terminal GST; dsDNA, one strand shown. The gist of the method: as §1

The next test has as its target T11, ELF5 (Homo sapiens, UniProt Q9UKW6-2 1-255).
T11 sequence: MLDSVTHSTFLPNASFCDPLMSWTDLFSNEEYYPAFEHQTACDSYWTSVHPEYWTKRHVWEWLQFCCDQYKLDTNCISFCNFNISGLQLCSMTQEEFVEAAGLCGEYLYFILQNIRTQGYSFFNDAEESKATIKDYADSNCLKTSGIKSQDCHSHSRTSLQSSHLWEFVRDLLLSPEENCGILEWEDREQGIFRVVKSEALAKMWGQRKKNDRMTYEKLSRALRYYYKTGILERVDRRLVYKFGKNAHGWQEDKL
As to conditions: protein: recombinant; tags: N-terminal GST; dsDNA, one strand shown. The gist of the method: as §1

In a further test the target is T12, ETV3 (Homo sapiens, UniProt P41162-2 1-143).
T12 sequence: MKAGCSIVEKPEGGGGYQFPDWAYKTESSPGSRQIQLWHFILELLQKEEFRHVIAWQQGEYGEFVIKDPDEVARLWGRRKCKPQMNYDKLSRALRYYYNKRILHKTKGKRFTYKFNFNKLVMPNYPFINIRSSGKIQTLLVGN
As to conditions: protein: recombinant; tags: N-terminal GST; dsDNA, one strand shown. The method, boiled down: as §1

For a further test, the target named is ETV6 (Homo sapiens, UniProt P41212 1-452). Particulars: protein: recombinant; tags: N-terminal GST; dsDNA, one strand shown. The method, boiled down: as §1
Sequence of ETV6 (P41212 whole entry): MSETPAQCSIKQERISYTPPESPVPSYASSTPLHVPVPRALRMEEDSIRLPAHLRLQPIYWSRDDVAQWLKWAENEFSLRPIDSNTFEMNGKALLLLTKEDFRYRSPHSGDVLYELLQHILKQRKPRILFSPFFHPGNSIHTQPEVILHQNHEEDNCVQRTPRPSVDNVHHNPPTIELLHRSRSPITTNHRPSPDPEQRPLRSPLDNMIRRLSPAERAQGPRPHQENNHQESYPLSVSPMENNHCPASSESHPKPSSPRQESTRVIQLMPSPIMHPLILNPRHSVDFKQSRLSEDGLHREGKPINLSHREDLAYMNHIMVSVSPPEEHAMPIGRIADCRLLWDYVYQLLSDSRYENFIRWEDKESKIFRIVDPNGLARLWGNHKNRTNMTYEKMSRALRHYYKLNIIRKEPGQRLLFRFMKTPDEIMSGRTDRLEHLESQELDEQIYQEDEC

Sequence of ELF4 (Q99607 whole entry): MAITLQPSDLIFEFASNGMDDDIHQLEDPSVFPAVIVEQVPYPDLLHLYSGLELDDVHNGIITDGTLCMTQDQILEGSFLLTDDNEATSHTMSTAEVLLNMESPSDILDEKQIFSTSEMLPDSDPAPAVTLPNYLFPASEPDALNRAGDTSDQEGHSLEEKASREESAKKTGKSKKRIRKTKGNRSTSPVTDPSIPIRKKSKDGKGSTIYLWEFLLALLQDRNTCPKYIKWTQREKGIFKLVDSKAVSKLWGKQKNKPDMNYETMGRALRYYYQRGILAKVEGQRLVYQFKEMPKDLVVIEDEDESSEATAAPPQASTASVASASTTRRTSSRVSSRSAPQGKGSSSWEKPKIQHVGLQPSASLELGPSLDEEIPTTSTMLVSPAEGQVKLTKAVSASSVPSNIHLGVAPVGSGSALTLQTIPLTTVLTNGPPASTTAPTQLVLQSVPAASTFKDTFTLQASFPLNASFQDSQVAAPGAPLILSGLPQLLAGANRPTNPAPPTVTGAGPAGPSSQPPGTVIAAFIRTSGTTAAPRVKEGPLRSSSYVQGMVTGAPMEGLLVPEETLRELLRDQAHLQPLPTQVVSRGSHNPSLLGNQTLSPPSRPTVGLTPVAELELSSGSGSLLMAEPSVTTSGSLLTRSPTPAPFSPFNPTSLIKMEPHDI
Sequence of ETV1 (P50549 whole entry): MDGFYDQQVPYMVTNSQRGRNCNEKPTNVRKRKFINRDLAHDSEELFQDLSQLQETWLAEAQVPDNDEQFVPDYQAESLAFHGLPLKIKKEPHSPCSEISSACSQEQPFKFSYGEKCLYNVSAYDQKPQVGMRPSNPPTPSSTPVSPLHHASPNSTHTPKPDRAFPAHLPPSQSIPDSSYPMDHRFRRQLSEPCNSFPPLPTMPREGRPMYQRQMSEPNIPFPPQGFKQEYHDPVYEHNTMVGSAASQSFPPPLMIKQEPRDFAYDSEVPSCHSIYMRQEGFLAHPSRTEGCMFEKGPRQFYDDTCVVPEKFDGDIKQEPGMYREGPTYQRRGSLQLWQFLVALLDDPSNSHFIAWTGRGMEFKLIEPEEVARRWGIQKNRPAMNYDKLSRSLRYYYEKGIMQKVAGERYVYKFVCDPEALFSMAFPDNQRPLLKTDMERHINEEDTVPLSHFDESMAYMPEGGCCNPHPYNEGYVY
Sequence of HSF1 (Q00613 whole entry): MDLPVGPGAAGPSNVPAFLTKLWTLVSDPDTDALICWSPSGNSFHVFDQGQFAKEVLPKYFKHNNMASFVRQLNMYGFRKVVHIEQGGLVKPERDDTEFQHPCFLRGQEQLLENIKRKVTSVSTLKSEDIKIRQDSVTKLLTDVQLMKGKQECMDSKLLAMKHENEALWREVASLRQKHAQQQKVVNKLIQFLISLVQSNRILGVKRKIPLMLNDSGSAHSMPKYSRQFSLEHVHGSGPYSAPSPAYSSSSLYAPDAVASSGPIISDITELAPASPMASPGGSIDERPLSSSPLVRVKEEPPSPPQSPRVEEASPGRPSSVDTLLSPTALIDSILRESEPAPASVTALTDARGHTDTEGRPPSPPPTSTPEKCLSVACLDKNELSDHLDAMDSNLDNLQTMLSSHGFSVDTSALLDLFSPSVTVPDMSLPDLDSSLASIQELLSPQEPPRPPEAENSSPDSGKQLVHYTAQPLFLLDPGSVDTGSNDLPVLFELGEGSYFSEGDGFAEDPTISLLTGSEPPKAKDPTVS
Sequence of ETV5 (P41161 whole entry): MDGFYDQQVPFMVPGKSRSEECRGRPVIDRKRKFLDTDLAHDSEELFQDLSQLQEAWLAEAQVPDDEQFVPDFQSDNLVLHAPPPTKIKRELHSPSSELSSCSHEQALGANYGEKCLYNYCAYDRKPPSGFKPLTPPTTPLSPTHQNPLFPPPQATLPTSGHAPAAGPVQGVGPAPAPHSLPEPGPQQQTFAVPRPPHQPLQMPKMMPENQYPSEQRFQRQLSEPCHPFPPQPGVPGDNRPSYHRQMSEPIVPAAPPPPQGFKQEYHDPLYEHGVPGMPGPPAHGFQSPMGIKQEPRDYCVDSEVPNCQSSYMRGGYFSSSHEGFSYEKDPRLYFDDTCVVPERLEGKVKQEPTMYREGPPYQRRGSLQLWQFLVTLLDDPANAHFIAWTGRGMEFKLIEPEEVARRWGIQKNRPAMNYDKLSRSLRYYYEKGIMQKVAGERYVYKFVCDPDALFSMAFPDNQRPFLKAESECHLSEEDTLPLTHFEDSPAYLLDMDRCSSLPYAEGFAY
Sequence of CRX (O43186 whole entry): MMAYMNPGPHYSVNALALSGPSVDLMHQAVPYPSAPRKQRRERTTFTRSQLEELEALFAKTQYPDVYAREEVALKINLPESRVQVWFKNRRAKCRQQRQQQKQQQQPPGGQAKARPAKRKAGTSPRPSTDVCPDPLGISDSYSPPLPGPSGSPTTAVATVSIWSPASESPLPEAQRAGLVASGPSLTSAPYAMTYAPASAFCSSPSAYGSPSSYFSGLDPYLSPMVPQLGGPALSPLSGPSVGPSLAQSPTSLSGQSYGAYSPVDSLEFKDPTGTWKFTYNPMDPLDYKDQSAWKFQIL

TTAACT: the binding signal with FEV is 1.25 fold enrichment (6-mer frequency, TF over GST control); with ETV5 it was 1.2 fold enrichment (6-mer frequency, TF over GST control); in the test with HSF1, 1.79 fold enrichment (6-mer frequency, TF over GST control); with SPIC it was 1.36 fold enrichment (6-mer frequency, TF over GST control); with ELF4 it was 1.23 fold enrichment (6-mer frequency, TF over GST control); with ELK4, 1.2 fold enrichment (6-mer frequency, TF over GST control). Further, the binding signal with ETV2 is 1.17 fold enrichment (6-mer frequency, TF over GST control); with ELF3 it was 1.21 fold enrichment (6-mer frequency, TF over GST control); with CRX, 2.72 fold enrichment (6-mer frequency, TF over GST control); with ETV1, 1.16 fold enrichment (6-mer frequency, TF over GST control); with ERF it was 1.23 fold enrichment (6-mer frequency, TF over GST control); with ETV3L it was 1.19 fold enrichment (6-mer frequency, TF over GST control). The binding signal was 1.25 fold enrichment (6-mer frequency, TF over GST control) with ETS2; 1.18 fold enrichment (6-mer frequency, TF over GST control) with SPDEF; 1.16 fold enrichment (6-mer frequency, TF over GST control) in the test with ETV7; 1.17 fold enrichment (6-mer frequency, TF over GST control) in the test with ELF5; 1.22 fold enrichment (6-mer frequency, TF over GST control) with ETV3; 1.17 fold enrichment (6-mer frequency, TF over GST control) in the test with ETV6.
